# According to PubChem BioAssay (Tox21):
# Results filed as inconclusive are left out. Entries that show only a call come without a potency. Calls of active or inactive are those of the source. Calls follow the shape of the dose curve; as a rule, active = well fitted curve in the direction sought with a large enough effect in the repeat runs; inconclusive = weak or mixed curves; inactive = no such curve, though single readings can be large; an effect the other way counts as inactive or inconclusive.
# Assay: qHTS assay to identify small molecule antagonists of the retinoid acid receptor (RAR) signaling pathway - cell viability counter screen (AID 1159551); also: nearly all actives have a fitted effect of over 35% in size
# Settings: C3RL4 cells viability, ATP luminescence (CellTiter-Glo), 6 h; series mostly up to 92.4 µM
# Outline: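 C3RL4 RARE-luciferase cells, 1,000/well, incubated overnight, then dosed with compound plus 1 uM retinol (final). After 6 hr at 37 C, viability read by CellTiter-Glo ATP luminescence following 30 min at room temperature.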
row,SMILES,Potency
1,CCC1(c2ccccc2)C(=O)NC(=O)NC1=O,inactive
2,CC(C)NCC(O)c1ccc(N)c(C#N)c1 (configuration not stated),inactive
3,CC1CN1P(=O)(N1CC1C)N1CC1C (configuration not stated),inactive
4,CCc1cc2c(s1)-n1c(C)nnc1CN=C2c1ccccc1Cl,inactive
5,O=C1OC(=O)C2C1C1(Cl)C(Cl)=C(Cl)C2(Cl)C1(Cl)Cl (configuration not stated),inactive
6,Cc1nnc2n1-c1sc(CCC(=O)N3CCOCC3)cc1C(c1ccccc1Cl)=NC2,inactive
7,COP(=S)(OC)Oc1c(Cl)cc(C)cc1Cl,inactive
8,CC(C)(C)NCC(O)c1cc(Cl)c(N)c(Cl)c1 (configuration not stated),inactive
9,CC(C)CC(N(C)C)C1(c2ccc(Cl)cc2)CCC1 (configuration not stated),inactive
10,CCC1(c2ccccc2)C(=O)N=C(O)NC1=O (configuration not stated),inactive
11,CCC(=O)C(CCN(C)C)(c1ccccc1)c1ccccc1,inactive
12,COc1cc(C[C@@H](C)N)c(OC)cc1C,inactive
13,CCCCOP(=O)(O)OCCCC,inactive
14,O=P(O)(Oc1ccccc1)Oc1ccccc1,inactive
15,O=NN1CCCCC1,inactive
16,CN/C(=N\[N+](=O)[O-])NCC1CCOC1 (configuration not stated),inactive
17,[Cl][Sn]([Cl])([Cl])[Cl],inactive
18,CCN(Cc1ccc(Cl)nc1)/C(=C/[N+](=O)[O-])NC,inactive

row,SMILES,Potency
1,OC(c1ccc(F)cc1)(c1cncnc1)c1ccccc1Cl (configuration not stated),inactive
2,CCCCCCI,inactive
3,CCOC(=O)NC(=S)Nc1ccccc1NC(=S)NC(=O)OCC,inactive
4,[O]=[Cd],inactive
5,N#Cc1c(Cl)cccc1Cl,inactive
6,C[C@H]1CCC[C@H](O)CCCCCc2cc(O)cc(O)c2C(=O)O1,inactive
7,CC(=O)[C@H]1CC[C@H]2[C@@H]3CC[C@H]4C[C@H](O)CC[C@]4(C)[C@H]3C(=O)C[C@]12C,inactive
8,CCOP(=S)(Oc1cnc(C(C)(C)C)nc1)OC(C)C (configuration not stated),inactive
9,C(CCOCC1CO1)COCC1CO1 (configuration not stated),inactive
10,CN1CCC(O)(c2ccc(F)cc2)C(C(=O)c2ccc(F)cc2)C1 (configuration not stated),inactive
11,CCCCOC(=O)c1ccccc1N,inactive
12,O=S(=O)(O)C(F)(F)C(F)(F)C(F)(F)C(F)(F)C(F)(F)C(F)(F)F,inactive
13,CCC(Cl)[N+](=O)[O-] (configuration not stated),inactive
14,C[C@]12CC[C@H]3[C@@H](CC=C4C[C@@H](O)CC[C@@]43C)[C@@H]1CC[C@@H]2O,inactive
15,Clc1ccccc1N1CCNCC1,inactive
16,C1CCC(C2CCCCC2)CC1,inactive
17,O=C(O)C(Br)CBr (configuration not stated),inactive
18,NC(=O)O,inactive

# Assay: qHTS assay to identify small molecule antagonists of the retinoic acid receptor (RAR) signaling pathway (AID 1159552; also: nearly all actives have a fitted effect of over 50% in size)
# Settings: C3RL4 RARE luciferase reporter, retinol-stimulated, 6 h; series mostly up to 92.4 µM
# Outline: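 Retinol signaling pathway inhibitors screened in C3RL4 RARE-luciferase reporter cells seeded overnight at 37 C, then compounds added with 1 uM (final) retinol as pathway substrate. After 6 hr at 37 C, luciferase luminescence read after 30 min at room temperature.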
row,SMILES,Potency
1,COP(=S)(OC)Oc1c(Cl)cc(C)cc1Cl,inactive
2,OC(c1ccc(F)cc1)(c1cncnc1)c1ccccc1Cl (configuration not stated),inactive
3,C[C@H]1CCC[C@H](O)CCCCCc2cc(O)cc(O)c2C(=O)O1,inactive
4,CC(=O)[C@H]1CC[C@H]2[C@@H]3CC[C@H]4C[C@H](O)CC[C@]4(C)[C@H]3C(=O)C[C@]12C,inactive
5,C(CCOCC1CO1)COCC1CO1 (configuration not stated),inactive
6,CCCCOC(=O)c1ccccc1N,inactive
7,C[C@]12CC[C@H]3[C@@H](CC=C4C[C@@H](O)CC[C@@]43C)[C@@H]1CC[C@@H]2O,inactive
8,Clc1ccccc1N1CCNCC1,inactive
9,C1CCC(C2CCCCC2)CC1,inactive

# Assay: qHTS assay to identify small molecule agonists of the retinoic acid receptor (RAR) signaling pathway (AID 1159553)
# Settings: C3RL4 RARE luciferase reporter, agonist, 6 h; series mostly up to 73.3 µM
# Outline: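 C3RL4 RARE-luciferase cells were seeded at 1,000/well and grown overnight at 37 C, then exposed to compounds for 6 hr at 37 C, 5% CO2. Luciferase reagent was added and luminescence was read after 30 min at room temperature.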
row,SMILES,Potency
1,O=C1OC(=O)C2C1C1(Cl)C(Cl)=C(Cl)C2(Cl)C1(Cl)Cl (configuration not stated),inactive
2,Cc1nnc2n1-c1sc(CCC(=O)N3CCOCC3)cc1C(c1ccccc1Cl)=NC2,inactive
3,COP(=S)(OC)Oc1c(Cl)cc(C)cc1Cl,inactive
4,CCC(=O)C(CCN(C)C)(c1ccccc1)c1ccccc1,inactive
5,OC(c1ccc(F)cc1)(c1cncnc1)c1ccccc1Cl (configuration not stated),inactive
6,C[C@H]1CCC[C@H](O)CCCCCc2cc(O)cc(O)c2C(=O)O1,inactive
7,CC(=O)[C@H]1CC[C@H]2[C@@H]3CC[C@H]4C[C@H](O)CC[C@]4(C)[C@H]3C(=O)C[C@]12C,inactive
8,CCOP(=S)(Oc1cnc(C(C)(C)C)nc1)OC(C)C (configuration not stated),inactive
9,C(CCOCC1CO1)COCC1CO1 (configuration not stated),inactive
10,C[C@]12CC[C@H]3[C@@H](CC=C4C[C@@H](O)CC[C@@]43C)[C@@H]1CC[C@@H]2O,inactive
11,Clc1ccccc1N1CCNCC1,inactive
12,C1CCC(C2CCCCC2)CC1,inactive
